By AC50 is commonly meant the midpoint of the concentration-response curve, whichever way the signal moves.

Consider twelve compounds from PubChem BioAssay (EPA / NIEHS).

Records with an inconclusive call do not appear. Activity calls are given as the source filed them. Rule for the calls, unless noted: active = hit-call score of the fitted dose curve at least 0.9, where 1 is the maximum; inactive = score below 0.9.

Assay [1] can be described thus: UKN4_HCS_LUHMES_cell_viability: Viability Assessment in the University of Konstanz (UKN) Leist Lab Neurite Outgrowth Assay in human LUHMES cells (UKN4) (AID 2284232). The method in brief:
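Day-2 differentiated LUHMES, 30000 cells/well, dosed ~30 min–2 h post-seeding; 24 h treatment incl. staining; Hoechst H-33342 + calcein-AM at 23.5 h; HCS imaging; DMSO-normalized, bidirectional fit.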

The nature of assay [2]: UKN2_HCS_IMR90_cell_viability: Viability Assessment in the University of Konstanz (UKN) Leist Lab Neural Crest Cell Migration Assay in human induced IMR90 Pluripotent Stem Cells (UKN2) (AID 2284233).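 Note: viability of neural crest cells differentiated from IMR90 iPSC measured by calcein-AM fluorescence imaging; cells exposed to compound for 24 h after a 24 h migration phase.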 The method in brief:
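cMINC format, iPSC-derived neural crest (IMR90); 24 h migration (EGF/FGF, N2-S), then 24 h toxicant. Calcein-AM/H-33342 stain 30 min; fluorescence intensity by HCS; DMSO-normalised, bidirectional fitting.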

Assay [3] in a line: CCTE_Mundy_HCI_hNP1_Casp3_7: CCTE's Caspase-Glo 3/7 Assay in human neuroprogenitor cells for Apoptosis, Mundy Lab (AID 2284240). In short, it runs like this: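 Neuroepithelial-lineage stem cells from WA09 embryonic cells were treated with chemicals after 40–44 h of culture. Twenty-four hours later, caspase-3/7 activation was detected luminescently after a 30 min room-temperature reagent step, with DMSO as baseline.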

Assay [4] in a line: CCTE_Mundy_HCI_Cortical_Synap_Neur_Matur_NeuronCount: CCTE's Synaptogenesis and Neurite Maturation Assay in rat cortical cells for Neuron Count, Mundy Lab (AID 2284242; active = hit-call score of the fitted dose curve at least 0.9, where 1 is the maximum;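 for AC50: neuron number from Hoechst nuclei and MAP2 staining by high-content imaging; hits reduce neuron count versus DMSO baseline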). The method in brief:
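Rat cortical cultures; AraC DIV 5; chemical dosing + media change DIV 7 to DIV 12 (288.33 h readout). Fix, Hoechst, anti-MAP2/anti-synaptophysin immunostain; HCI neuron count vs DMSO baseline.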

The nature of assay [5]: IUF_NPC2c_oligodendrocyte_migration_120hr: Leibniz Research Institute for Environmental Medicine (IUF) 120-hour Neural Progenitor Cell Migration Assay for Oligodendrocyte Migration (NPC2c) (AID 2284297). In short, it runs like this:
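Read-out is the mean distance of O4-positive oligodendrocytes from the sphere core edge at 120 h, normalized to radial glia migration and fitted in the gain direction against DMSO. Spheres of primary human neural progenitors differentiated on laminin under continuous compound exposure.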

A short description of assay [6]: IUF_NPC2a_radial_glia_migration_120hr: Leibniz Research Institute for Environmental Medicine (IUF) 120-hour Neural Progenitor Cell Migration Assay for Radial Glia Migration (NPC2a) (AID 2284298). The method in brief:
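Readout: distance in um from sphere core edge to migration-area edge, derived from Hoechst nuclei density with a threshold-defined polynomial boundary. Spheres: hNPC, GW 16-19, 0.3 mm, on PDL/laminin; exposure 5 days; DMSO is baseline.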

Assay [7] is described as follows: IUF_NPC2a_radial_glia_migration_72hr: Leibniz Research Institute for Environmental Medicine (IUF) 72-hour Neural Progenitor Cell Migration Assay for Radial Glia Migration (NPC2a) (AID 2284299). The method in brief: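 Readout: mean of four manual brightfield measurements of radial glia migration distance (um) at 72 h. hNPC spheres (0.3 mm) exposed to 7 compound concentrations plus solvent control on PDL/laminin, 37C, 5% CO2; activity fitted relative to DMSO.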

Assay [8] can be described thus: IUF_NPC2b_neuronal_migration_120hr: Leibniz Research Institute for Environmental Medicine (IUF) 120-hour Neural Progenitor Cell Migration Assay for Neuron Migration (NPC2b) (AID 2284300). The method in brief: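 Read-out is mean distance from sphere edge to each TUBB3-positive neuron at 120 h, expressed relative to radial glia migration distance and to DMSO baseline. Single 0.3 mm human NPC spheres differentiated on laminin under continuous compound exposure.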

Assay [9] can be described thus: IUF_NPC3_neuronal_differentiation_120hr: Leibniz Research Institute for Environmental Medicine (IUF) 120-hour Neuronal Differentiation Assay (NPC3) (AID 2284301). In short, it runs like this: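 Neuronal differentiation of primary human neural progenitors measured by high-content imaging: percent TUBB3+ of Hoechst+ nuclei within migrated area at 120 h, seven-point serial dilution plus solvent control, gain or loss relative to DMSO.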

A short description of assay [10]: IUF_NPC4_neurite_length_120hr: Leibniz Research Institute for Environmental Medicine (IUF) 120-hour Neuronal Morphology Assay for Neurite Length (NPC4) (AID 2284302). The method in brief: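 Neurons from differentiating human fetal neural progenitor spheres are scored for average neurite length after five days of compound exposure. Fitting uses DMSO as negative control.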

Assay [11] can be described thus: IUF_NPC5_oligodendrocyte_differentiation_120hr: Leibniz Research Institute for Environmental Medicine (IUF) 120-hour Oligodendrocyte Differentiation Assay (NPC5) (AID 2284304; active = hit-call score of the fitted dose curve at least 0.9, where 1 is the maximum;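 note: primary human fetal neural progenitor spheres plated to migrate and differentiate; share of O4-positive cells among Hoechst nuclei found by CNN image analysis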). The method in brief:
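Oligodendrocyte differentiation was scored after 120 h as the O4-positive share of Hoechst-stained nuclei across the neurosphere migration area, using a trained convolutional neural network on high-content fluorescence images. Human fetal neural progenitor spheres were dosed from day 0, normalised to DMSO.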

Assay [12] can be described thus: IUF_NPC4_neurite_area_120hr: Leibniz Research Institute for Environmental Medicine (IUF) 120-hour Neuronal Morphology Assay for Neurite Area (NPC4) (AID 2284305; active = hit-call score of the fitted dose curve at least 0.9, where 1 is the maximum). In short, it runs like this:
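Endpoint at 120 h: automated imaging of TUBB3/Hoechst-stained differentiating human neural progenitor spheres, neurite area per neuron from skeletonization. DMSO solvent control, not above 0.1%, set the baseline; medium was half-replaced on day 3.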

Assay [13] in a line: IUF_NPC2-5_cytotoxicity_72hr: Cytotoxicity Assessment at 72 hours in the Leibniz Research Institute for Environmental Medicine (IUF) Neural Progenitor Cell Migration and Differentiation Assay for Cytotoxicity (NPC2-5) (AID 2284306; active = hit-call score of the fitted dose curve at least 0.9, where 1 is the maximum;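 note: LDH release into supernatant measured by resorufin fluorescence marking membrane damage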). The method in brief:
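Primary human neural progenitor spheres migrate and differentiate on laminin. Compound is present from the start of differentiation, with DMSO kept at or below 0.1%. At 72 h, supernatant LDH is quantified fluorometrically, with values fitted in the positive direction.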

Assay [14] in a line: IUF_NPC2-5_cytotoxicity_120hr: Cytotoxicity Assessment at 120 hours in the Leibniz Research Institute for Environmental Medicine (IUF) Neural Progenitor Cell Migration and Differentiation Assay (NPC2-5) (AID 2284307; active = hit-call score of the fitted dose curve at least 0.9, where 1 is the maximum;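 for AC50: LDH released into supernatant as membrane damage marker via resorufin fluorescence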). In short, it runs like this:
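Sphere plating starts differentiation and exposure together at day 0. Compound solution is half-replaced on day 3. At 120 h, medium supernatant is taken for an LDH membrane-integrity read based on resazurin reduction to resorufin fluorescence.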

Assay [15] in a line: IUF_NPC2-5_cell_number_120hr: Cell Number Assessment at 120 hours in the Leibniz Research Institute for Environmental Medicine (IUF) Neural Progenitor Cell Migration and Differentiation Assay (NPC2-5) (AID 2284308).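 Note: count of Hoechst-stained nuclei in migration zone around plated human neural progenitor spheres.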 The method in brief:
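hNPC spheres, one per well, PDL/laminin, N2 medium, 37C, 5% CO2. Dosing day 0 → half-medium change with fresh compound day 3 → fix 120 h. Readout: Hoechst+ nuclei count, migration area; 7 concentrations plus solvent control.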

A short description of assay [16]: CCTE_Mundy_HCI_hNP1_CellTiter: CCTE's Cell Titer-Glo 2 Assay in human neuroprogenitor cells for Viability, Mundy Lab (AID 2284241; active = hit-call score of the fitted dose curve at least 0.9, where 1 is the maximum;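 for AC50: a hit is a drop in ATP luminescence versus DMSO meaning reduced viability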). The method in brief: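 Measures ATP content in human neural progenitors derived from WA09 embryonic cells. Read-out at 26.5 hours after dosing, with DMSO serving as the negative control and baseline.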
For orientation: Cellular ATP, detected with luciferase, serves as a proxy for viable cell number.

A short description of assay [17]: CCTE_Mundy_HCI_Cortical_NOG_BPCount: CCTE's Neurite Outgrowth Assay in rat cortical cells for Branch Point Count, Mundy Lab (AID 2284237). The method in brief:
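Measured 50.33 h after dosing, this morphology endpoint uses rat primary cortical cultures labelled for betaIII-tubulin. Branch points are quantified by high-content imaging, with DMSO as negative control and baseline.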

Assay [18] in a line: VALA_TUBHUV_Agonist_CellCount: Viability Assessment in the VALA Sciences human Umbilical Vein Endothelial Tubule Formation (TUBHUV) Agonism Assay (AID 2284309; active = hit-call score of the fitted dose curve at least 0.9, where 1 is the maximum). The method in brief:
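Viability endpoint by fluorescent imaging of fixed nuclear/CD31-stained HUVEC–HDF co-cultures. Readout is cell count, fitted upward against 0.1% DMSO. Compound exposure was 72 h in 10 ng/ml VEGF, after 3-day co-culture priming.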

Assay [19] can be described thus: TAMU_HCS_1.5hr_SingleDonor1434_Cytotoxicity: Cytotoxicity Assessment using High-content Screening (HCS) Fluorescent Imaging for the Texas A&M University (TAMU) 1.5-hr Human Induced Pluripotent Stem Cell (iPSC)-derived Cardiotoxicity Assay (AID 2284234; active = hit-call score of the fitted dose curve at least 0.9, where 1 is the maximum). The method in brief: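 Nuclear counts from Hoechst 33342 imaging define cytotoxicity here, with EC10 (10% cell-count loss relative to DMSO) as point of departure. iPSC cardiomyocytes received 0.2-100 uM test chemical in 0.5% DMSO for 1.5 h at 37 C.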

A short description of assay [20]: TAMU_PeakParms_SingleDonor1434_QT: Texas A&M University (TAMU) 1.5-hr Human Induced Pluripotent Stem Cell (iPSC)-derived Cardiomyocytes Calcium (Ca+2) Flux Assay for Cardiotoxicity: QT (decay-rise ratio) (AID 2284235; active = hit-call score of the fitted dose curve at least 0.9, where 1 is the maximum). The method in brief: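 Decay/rise ratio of calcium-flux fluorescence scored after 90 min exposure (37C) of donor 1434 iPSC cardiomyocytes to 0.2–100 uM (0.5% DMSO). Beat-cessation and severe-notch points removed; POD is EC05, a 5% rise over DMSO.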

Take `O=C1NC(=O)C(c2ccccc2)(c2ccccc2)N1`: the call in assay [1], in assay [2], in [3], in assay [4], in assay [5] and in [6] was inactive. Further, the compound was called inactive in assay [7], in [8], in assay [9], in assay [10], in assay [11] and in assay [12]. For the same compound, the compound was classed as inactive in [13], in assay [14] and in assay [15].
Turning to `CN(C)CCCN1c2ccccc2Sc2ccc(Cl)cc21`, the AC50 in assay [2] is 14.3 µM (active); in assay [3], 11.6 µM (active); in assay [16], 24.7 µM (active); in [4], 13.7 µM (active); in [5], 16.1 µM (active); in [6], 14.2 µM (active). Moreover, the AC50 in assay [7] was 15.1 µM (active); in assay [8] it was 15 µM (active); in assay [9] it was 7.59 µM (active); in assay [10], 6.02 µM (active); in assay [11], 0.756 µM (active); in [12], 8.38 µM (active). Moreover, the AC50 in assay [13] was 15.3 µM (active); in assay [14] it was 5.75 µM (active); in assay [15] it was 12.8 µM (active).
`OCC(O)CO`: the compound was classed as inactive in assay [1], in assay [17], in [3], in assay [16], in assay [5] and in assay [6]. The call in assay [7], in [8], in [9], in [10], in [11] and in assay [12] was inactive. Moreover, the compound was classed as inactive in assay [13], in [14] and in [15].
As for `Nc1nc(Cl)nc2c1ncn2[C@H]1C[C@H](O)[C@@H](CO)O1`, the AC50 in assay [18] was 1.56 µM (active).
Regarding `COC(=O)[C@H]1[C@H]2C[C@@H]3c4[nH]c5cc(OC)ccc5c4CCN3C[C@H]2C[C@@H](OC(=O)c2cc(OC)c(OC)c(OC)c2)[C@@H]1OC`, the result in assay [19], in assay [20] and in assay [18] was inactive.
Consider `Cc1occc(=O)c1O`, for which the compound was classed as inactive in assay [19] and in [20].
On to `O=C(O)CC(O)(CC(=O)O)C(=O)O`, for which the compound was classed as inactive in [19] and in assay [20].
For `Cc1ccc(-c2cc(C(F)(F)F)nn2-c2ccc(S(N)(=O)=O)cc2)cc1`, in [18], the outcome was inactive.
Same read-out and setting: then `O=C1OC(c2ccc(O)cc2)(c2ccc(O)cc2)c2ccccc21`, with “inactive”.
As for `CCc1nc(N)nc(N)c1-c1ccc(Cl)cc1`, the result in assay [20] was inactive.
For `CC(=O)CC(c1ccccc1)c1c(O)c2ccccc2oc1=O` (stereo unspecified), the call in assay [17], in [3], in [4], in [5], in assay [6] and in [7] was inactive. The compound was classed as inactive in [8], in assay [9], in assay [10], in assay [11], in assay [12] and in assay [13]. Moreover, the compound was called inactive in [14] and in [15].
Take `CCCCC(CC)COP(=O)(OCC(CC)CCCC)OCC(CC)CCCC` (stereo unspecified): the call in [18] was inactive.
